Screens from PubChem BioAssay.
Hits are enriched below; roughly 9% of the tested compounds scored in any of these assays.
ALDH1A1 inh: qHTS Assay for Inhibitors of Aldehyde Dehydrogenase 1 (ALDH1A1); Purified ALDH1A1, NADH fluorescence, propionaldehyde substrate; Aldehyde dehydrogenase 1A1 (Homo sapiens), P00352; AID 1030, 2008; 7.3% of 220,000 active; Potency, µM (doses to about 75.3 µM), hits mostly inhibitors; active = well fitted inhibition curve with a large enough effect, not every such curve was filed as active; inconclusive = small, poorly fitted or top-dose-only effect, or another doubt; inactive = no such curve, though single readings can be large or run the other way
Luc counter: Counterscreen for Luciferase (Kinase-Glo TM) Inhibition; Luciferin 4-monooxygenase (Photuris pensylvanica), Q27757; Kinase-Glo luciferase, ATP luminescence, 8 min; Potency, µM (highest dose often 38.3 µM), actives largely listed as inhibitors; 0.28% of 200,000 active; also: nearly all actives have a fitted effect of over 60% in size
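Luminescence was the read-out, taken after 8-minute incubation at ambient temperature. Luciferase turned over luciferin with 10 uM ATP in imidazole pH 7.2 buffer containing KCl, MgCl2, Tween 20 and BSA.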
LMNA splice mod: qHTS Assay for Modulators of Lamin A Splicing. HeLa LMNA splicing GFP/RFP minigene ratio, 48 h. Potency, µM (series often up to 46.1 µM), hits mostly inhibitors. 0.01% of 200,000 active. AID 1487, 2009; active = well fitted inhibition curve with a large enough effect in the signal ratio, with a control signal flat, not every such curve was filed as active; inconclusive = small, poorly fitted or top-dose-only effect, or effect the other way, or a change in a side signal; the % refers to the signal ratio
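Read-out is the ratio of GFP to DsRed2 object intensity, acquired by 488 nm laser-scanning cytometry on HeLa lamin A-EGFP minigene reporter cells. Compound incubation 48 hrs at 37 °C in Opti-MEM with 2% FBS; DMSO 0.5% final.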
HPGD inh: qHTS Assay for Inhibitors of HPGD (15-Hydroxyprostaglandin Dehydrogenase). 15-hydroxyprostaglandin dehydrogenase [NAD(+)] (Homo sapiens), P15428. purified HPGD, NADH fluorescence kinetic, PGE2 substrate. Potency, µM, most hits filed as inhibitors. 4.3% of 150,000 active; active = well fitted inhibition curve with a large enough effect, not every such curve was filed as active; inconclusive = small, poorly fitted or top-dose-only effect, or another doubt; inactive = no such curve, though single readings can be large or run the other way
Target sequence (P15428 whole entry, looked up): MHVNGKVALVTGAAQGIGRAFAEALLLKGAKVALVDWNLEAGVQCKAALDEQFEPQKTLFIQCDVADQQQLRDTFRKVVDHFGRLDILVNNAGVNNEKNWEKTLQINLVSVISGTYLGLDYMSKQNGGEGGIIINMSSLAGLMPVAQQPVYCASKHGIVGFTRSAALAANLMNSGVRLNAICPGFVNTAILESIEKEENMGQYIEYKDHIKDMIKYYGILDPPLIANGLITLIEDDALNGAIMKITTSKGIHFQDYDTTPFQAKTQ
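20 nM HPGD preincubated 15 min at room temperature with compound in 50 mM Tris-HCl pH 8, 0.01% Tween 20. Started with 1 mM NAD+ and 30 uM prostaglandin E2; NADH fluorescence (360/450 nm) read 5 times over 30-s intervals, last minus first.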
IMPase Li cell: qHTS Assay for Identifying the Cell-Membrane Permeable IMPase Inhibitors: Potentiation with Lithium; 0.35% of 210,000 active; Potency, µM (top dose mostly 59.4 µM), most hits filed as inhibitors; AID 1457, 2008; CHO-M1 cells, IP1 TR-FRET (IP-One), carbachol + lithium;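 also: IP1 builds up when IMPase is blocked and the TR-FRET signal falls; nearly all actives have a fitted effect of over 50% in size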
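Concentration–response in CHO-M1 cells, lithium-potentiated; 30 min at 37C. IP1 detected by competitive TR-FRET after 10 min lysis at RT. Hill-fitted AC50.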
Hits are given with their value; n = inactive; u = inconclusive; x = no result shown; ! = repeats disagree; [ ] = remark or other dose. Unless noted, calls follow the shape of the dose curve; as a rule, active = well fitted curve in the direction sought with a large enough effect; inconclusive = small, poorly fitted or top-dose-only effect, or another doubt; inactive = no such curve, though single readings can be large; an effect the other way counts as inactive or inconclusive.

SMILES	ALDH1A1 inh	Luc counter	LMNA splice mod	HPGD inh	IMPase Li cell
CCn1c(SCC(=O)c2ccc(NS(=O)(=O)c3ccccc3)cc2)nnc1-c1cccs1	u	n	n	22.4µM	n
N#CCCn1c(=O)c(-c2cc(F)cc(F)c2)nc2cnc(N3CCOCC3)nc21	u	x	n	x	n
CC/C(=N\NC(=O)CNC(=O)/C=C/c1ccco1)c1ccccc1	14.1µM	n	n	n	n
CCN(CC)C(=O)c1sc2nc(-c3ccc(OC)cc3)cn2c1C	n	n	n	14µM	n
O=C(CC(c1ccccc1)c1ccco1)Nc1nccs1 (stereo not drawn)	u	n	u	n	n
COc1ccc(NC(=O)c2[nH]ncc2[N+](=O)[O-])cc1	15µM	n	n	x	n
COc1cccc2cc(-c3csc(-c4ccc(Cl)cc4)n3)c(=O)oc12	x	x	n	x	x
COc1ccccc1CCNC(=O)c1cc(-c2ccccn2)nc2ccc(Br)cc12	n	n	x	x	12.6µM
CC(=O)Nc1ccc(NC(=O)c2cccc3c2-c2ccccc2C3=O)cc1	n	n	x	x	n
Cc1cc(C)n2c(SC/C(O)=C(\C#N)c3nc4ccccc4[nH]3)nnc2n1	18µM	n	n	u	n
NNc1nnc(-c2ccccc2)c(-c2ccccc2)n1	13µM	n	u	n	n
Cc1ccc(-c2nnc(CSc3nnc(COc4ccccc4)n3-c3ccccc3)o2)cc1	n	n	u	n	n
CCn1cc(C(=O)NCc2cccnc2)c2cc(OC)c(OC)cc2c1=O	25µM	n	n	n	n
COc1ccc(CNC(=O)COC(=O)c2ccccn2)cc1	25.1µM	n	n	x	n
Clc1ccccc1Nc1ncnc2c1nc1n2CCCCC1	x	x	n	x	x
COc1ccc(CN(C(=O)CNC(=O)c2ccco2)C(C(=O)NC2CCCC2)c2ccco2)cc1 (stereo not drawn)	0.398µM	n	n	n	n
NC(=O)COC(=O)c1ccccc1SCC(=O)NC1CCCCCC1	28µM	n	n[9.22 µM]	x	n
O=C(CCS(=O)(=O)Cc1ccccc1)N1CCN(c2ccc([N+](=O)[O-])cc2)CC1	25.1µM	n	n	x	n
COc1ccc(-n2c(Cc3cccn3C)nnc2SCC(=O)Nc2ccc(F)cc2F)cc1	10µM	n	n	n	n
CCCSc1ccc2nc(-c3ccccc3)cn2c1	u	10µM	u	u	n
CCn1cc(C(=O)NCCCOC)c2cc(OC)c(OC)cc2c1=O	n	n	n	n	n
O=C(CN1C(=O)COc2ccccc21)N(Cc1ccccc1)Cc1ccccn1	u	n	n	n	n
CC12CCC(c3nnc(SCc4ccc(Cl)cc4)nc31)C2(C)C (stereo not drawn)	n	n	u	n	n
CN1C(=O)c2cccc3c(S(=O)(=O)Nc4ccccn4)ccc1c23	u	n	u	n	n
CCOC(=O)C1=NOC2C(=O)N(c3ccc(Cl)cc3Cl)C(=O)C12 (stereo not drawn)	0.71µM	n	x	x	n
SMILES	ALDH1A1 inh	Luc counter	LMNA splice mod	HPGD inh	IMPase Li cell
COc1ccc(N=C2SCC(c3ccccc3)=NN2C)cc1	n	x	x	x	x
CC(=O)c1cnc2cc(C)nn2c1C	n	n	n	n	n
COc1ccc2c(c1)C(c1cc(OC)c(OC)c(OC)c1)CC(=O)O2 (stereo not drawn)	n	n	x	n	n
CC(C)CC(=O)NC(=S)Nc1cccc(NC(=O)c2ccccc2)c1	25µM	n	n	n	n
COc1ccc(-c2csc(NC(=O)CN3C(=O)CCC3=O)n2)cc1OC	n	n	n	28.2µM	n
NNc1nc2cccnc2n(CCNc2ncc(C(F)(F)F)cc2Cl)c1=O	1.6µM	n	n	x	n
CCOC(=O)N1CCN(C(=O)c2ccc(N(C)S(C)(=O)=O)cc2)CC1	n	n	n	n	n
N#CC1=C(N)SC(N)=C(C#N)C1CCC1CCCCC1	14µM	n	u	16µM	n
CCCc1nc2sc3c(SCC(=O)NCc4ccco4)ncnc3c2c2c1CCC2	25.1µM	n	u	u	n
N#Cc1ccccc1NC(=O)CNc1ccccc1N1CCCCC1	31.6µM	n	n	n	n
N#CCSc1nnc(Nc2ccccc2)s1	u	n	n	28.2µM	n
O=C(CSc1nnc(Cn2nnc(-c3ccccc3)n2)n1-c1ccccc1)Nc1ccccc1	4.47µM	n	n	n	n
CCc1ccc(S(=O)(=O)Nc2cc(SCC(=O)O)c(O)c3ccccc23)cc1	14µM	n	x	x	n
Cc1ccc(C(CCN)c2ccco2)cc1 (stereo not drawn)	n	n	n	n	n
O=c1c2cnn(-c3ccc(F)cc3)c2ncn1Cc1ccccc1	n	n	n	n	n
CCOC(=O)c1c(-c2ccc(C)cc2)csc1NC1=NS(=O)(=O)c2ccccc21	u	n	n	u	11.2µM
CCC(=O)Nc1sc(Cc2ccccc2)c(C)c1C(N)=O	22µM	n	u	x	n
CCOC(=O)N(C)OC(=O)Nc1ccc(Cl)c(Cl)c1	4µM	n	n	u	n
O=C(CNC(=S)N(Cc1ccccc1F)C1CCCCC1)NC1CC1	13µM	n	n	n	n
CCOc1cc(/C=C2\C(=O)N(CCc3ccc(OC)c(OC)c3)C(C)=C2C(=O)OC)ccc1O	11µM	n	n	u	n
CCCCC/C=C\C/C=C\C/C=C\C/C=C\CCCC(=O)C(F)(F)F	20µM	n	x	n	n
COC(=O)c1ccc2c(=O)n(-c3ccccc3)c(SCN3C(=O)c4ccccc4C3=O)nc2c1	13µM	n	u	n	n
Cc1cc(C(=O)CN2CCCCC2)c(C)n1-c1ccc(F)cc1	n	n	n	u	n
Cc1cc2ncc(C(=O)Nc3ccsc3C(=O)O)c(C)n2n1	14µM	n	x	x	n
O=C(CN1CCN(c2ccccc2)CC1)Nc1ccc2c(c1)OCCO2	n	n	n	x	n
SMILES	ALDH1A1 inh	Luc counter	LMNA splice mod	HPGD inh	IMPase Li cell
COc1c(O)c(O)c2oc(-c3ccccc3)cc(=O)c2c1OC	u	x	x	x	n
O=C(NCC(=O)N(Cc1cccs1)C(C(=O)NC1CCCCC1)c1ccco1)c1ccco1 (stereo not drawn)	22µM	n	n	n	n
O=C(N/N=C\c1ccc(Oc2ccccc2)cc1)c1csnn1	n	n	n	x	n
O=C(c1ccccc1)c1ccccc1	25.1µM!	n	x	n	n
O=c1oc2cc(Br)ccc2n1CSC1=NCCS1	u	n	u	22.4µM	n
COC(=O)c1c(C)oc(C)c1S(=O)(=O)N(Cc1ccccc1)C(C)C	n	x	x	x	x
S=C(NCCc1ccccc1)N1CCn2cccc2C1c1cccnc1 (stereo not drawn)	u	n	n	x	n
COc1cccc(/C=N/N2CCN(c3ccncc3S(=O)(=O)N3CCCCC3)CC2)c1	n	n	u	n	n
CCn1c(C)cc2c(c1=O)C(c1ccc3c(c1)OCO3)C(C#N)=C(N)O2 (stereo not drawn)	n	n	n	n	n
COc1ccc(NS(=O)(=O)c2ccc(N3CCCC3)c(NC(=S)Nc3ccc(SC(F)F)cc3)c2)cc1	3.55µM	n	u	3.55µM	n
Fc1ccc(CO/N=C2\CCCc3nonc32)cc1	n	n	x	x	n
Cc1nc(SCC(=O)NCc2ccco2)c2c3c(sc2n1)CCCC3	10µM	n	n	14.1µM	u
